Assay outcomes as filed in PubChem.
This is one part of a sample in which hits are shown more often than they occur.
Vaccinia mCherry – inhibitors of vaccinia virus infection (mCherry reporter signal); 310,000 compounds, 0.63% hits; Vaccinia virus mCherry reporter infection, fluorescence; AID 720579; Potency, µM (titrated, usually from 36.5 µM), for the others: at the top dose activity change, negative = inhibition, actives largely listed as inhibitors; calls by dose curve; tested in A549 cells; also: potency is read from the fitted curve at half-maximal effect; % is scaled to controls: 0 for no effect and ±100 for the full control effect; nearly all actives have a fitted effect of over 35% in size
Shiga inhibitor – blocks Shiga toxin action in Vero cells; Vero cells, Shiga toxin protein synthesis inhibition reporter; inhibition, % at 38.7 µM; 290,000 compounds, 9.2% hits; in the data active = inhibition mostly above about 28%, no sharp cut-off; inactive = mostly below about 43%; also: 0% is about no effect
Marburg entry inh – blocks Marburg virus binding to or entry into cells; Potency, µM (doses to about 37.8 µM), for inactives: at the highest dose activity change, negative = inhibition, usual class: inhibitors; Marburg virus pseudotyped entry inhibition, cell reporter; 300,000 compounds, 1.8% hits; calls by dose curve; tested in HEK293 cells; also: potency is read from the fitted curve at half-maximal effect; % is scaled to controls: 0 for no effect and ±100 for the full control effect
Cycloheximide cs – counter-screen hit for Shiga toxin inhibitors, cycloheximide; cell reporter, cycloheximide protein synthesis inhibition counterscreen; max response, %; AID 2314; 300,000 compounds, 12% hits; in the data active = max response mostly above about 13%, no sharp cut-off; inactive = mostly below about 14%; also: read at 38.3 µM for the half of the compounds with a filed dose; 0% is about no effect
Lassa entry inh – blocks Lassa virus binding to or entry into cells | 300,000 compounds, 1.2% hits | Lassa virus pseudotype entry inhibition, cell reporter | Potency, µM (titrated, usually from 37.9 µM), inactives show top-dose activity change, negative = inhibition, actives largely listed as inhibitors; calls by dose curve; tested in HEK293 cells; also: potency is read from the fitted curve at half-maximal effect; % is scaled to controls: 0 for no effect and ±100 for the full control effect; nearly all actives have a fitted effect of over 50% in size
Vaccinia Venus – vaccinia inhibition (Venus reporter); Vaccinia virus Venus reporter expression, fluorescence; Potency, µM (top dose mostly 36.5 µM), for the others: at the top dose activity change, negative = inhibition, actives largely listed as inhibitors; 330,000 compounds, 0.46% hits; calls by dose curve; tested in A549 cells; also: potency is read from the fitted curve at half-maximal effect; % is scaled to controls: 0 for no effect and ±100 for the full control effect; nearly all actives have a fitted effect of over 30% in size
The depositor's hits bear a star; i = inactive; ? = inconclusive; · = not tested or not shown; + = active, no number; [ ] = dose if it differs, or a comment.

SMILES	Vaccinia mCherry	Shiga inhibitor	Marburg entry inh	Cycloheximide cs	Lassa entry inh	Vaccinia Venus
O=C(Nc1nc(-c2cc(F)ccc2F)cs1)c1ccccn1	-12%	42*	7%[46.1 µM]	15*	15%	-8%
COc1ccc(N(Cc2cc3ccccc3[nH]c2=O)S(=O)(=O)c2ccc(C)cc2)cc1	i	39*	·	27*	·	-9%
Cc1ccsc1C1Nc2ccccc2C(=O)N1O (centres undefined)	i	47*	?	20*	2%	-7%
N#Cc1ccsc1NC(=O)c1ccc2ncsc2c1	-19%	·	·	·	·	-4%
COc1ccc(CCNC(=O)CSc2cc(=O)n(C)c3ccccc23)cc1OC	-12%	·	-8%[46.1 µM]	·	-11%[46.1 µM]	-3%
Nc1nnc(N2CCc3ccccc32)s1	·	57*	-12%	27*	?	·
Cn1c(-c2ccccc2)cnc1NCc1cc(Cl)ccc1O	0%	18	?	17*	-1%	-14%
COc1ccc(/C=C2\SC(=S)N(CC(=O)OCC(=O)Nc3cc(Cl)cc(Cl)c3)C2=O)cc1	·	-6	·	2	·	·
COC(=O)[C@H]1[C@H](C)[C@@]2(O)c3ccccc3N(C)[C@@]1(C)[C@H]2O	·	·	-25%[14.2 µM]	·	·	·
Cc1ccc(C(=O)NC(=S)NCC2CCCO2)cc1 (centres undefined)	·	102	?	65*	3%	-4%
O=C(c1cc2ccccc2c(=O)o1)N1CCCc2ccccc21	-23%[1.46 µM]	50	7%	17*	2%	0%
COc1cc(/C=N/N2CCOCC2)ccc1OCc1ccccc1	-20%	36	?	16*	-4%	-23%
Cc1c(C(=O)Nc2ccccc2F)sc2nc3n(c(=O)c12)CCC3	-4%	95*	·	45*	-12%[46.1 µM]	0%[7.34 µM]
CCn1ccnc1CNC(=O)c1ccc2oc(CCCc3ccccc3)nc2c1	·	32*	·	19*	·	·
O=C1CCCc2nc3c(cc21)C(O)Oc1ccccc1-3 (centres undefined)	-6%	18	26%[46.1 µM]	8	9%	1%
CC(C)(C)c1ccc(OCCOCCn2cnc3ccccc3c2=O)cc1	·	55	-2%	35*	6%	·
CN(C)CCNC(=O)c1ccc2nc(CCc3ccccc3)oc2c1	-10%	·	·	·	2%[46.1 µM]	6%
CS(=O)(=O)c1ccccc1C(=O)Nc1nc2ccccc2[nH]1	i	14	16%[46.1 µM]	13	?	-2%
Cc1ccc(-n2c(-c3ccco3)nc3c(cnn3-c3ccccc3Cl)c2=O)cc1	-11%	·	13%[46.1 µM]	·	6%[46.1 µM]	-8%
CCC(C)Nc1ncnc2c1cnn2-c1ccc(F)cc1 (centres undefined)	1%	·	·	·	-1%[46.1 µM]	-8%
Cc1ccc2nc(C)c(C(=O)N/N=C/c3cccs3)cc2c1	i	5	?	1	3%	-16%
O=[N+]([O-])c1cccnc1NCCNc1ncc(C(F)(F)F)cc1Cl	·	77*	-24%	39*	8%	?
COc1ccc(/C(C)=N/NC(=S)NCc2ccco2)cc1	-6%	15	-11%	-1	2.1µM*	-26%
O=C(c1cccc(C(F)(F)F)c1)C1CCCN(C(=O)CN2CCCC2=O)C1 (centres undefined)	-15%	50	0%[46.1 µM]	17*	0%[46.1 µM]	-14%
CCn1ccnc1CN(C)Cc1nc(-c2cccc(Cl)c2)no1	-15%	49	12%[46.1 µM]	30*	·	-5%
SMILES	Vaccinia mCherry	Shiga inhibitor	Marburg entry inh	Cycloheximide cs	Lassa entry inh	Vaccinia Venus
O=C(N/N=C/c1cccs1)c1ccc2ccccc2c1	i	109*	?	54*	-27%	-29%
Cc1cc(-c2ccnc(-n3ncc(C(=O)NCC4COCCO4)c3C3CC3)n2)c(C)s1 (centres undefined)	-9%	·	·	·	·	-21%
CC1=CC(C)(C)N(S(=O)(=O)c2ccc(C)cc2)c2cc(C)ccc21	?	14	2.6µM*	-1	?	?
CCN1C(=O)[C@H]2[C@@H](c3ccc(C)cc3)N3C(=O)N(c4ccccc4)C(=O)[C@@]3(CC)[C@H]2C1=O	?	28	·	15*	·	-20%
Cc1cc(=O)nc2c3ccccc3n(CC(=O)NCCC3=CCCCC3)n12	-5%	115	11%[46.1 µM]	40*	17%[46.1 µM]	-1%
CS(=O)(=O)c1nc(-c2ccc(F)cc2)cc(C(F)(F)F)n1	?	24	?	-5	?	?
CCOC(=O)c1c(NC(=O)CN2C(=O)NC3(CCC(C)CC3)C2=O)sc(C(=O)N(C)C)c1C (centres undefined)	i	·	3%	·	4%	-16%
Oc1ccc(Nc2nc(-c3cccs3)cs2)cc1	i	20	?	-3	14%	-5%
CCc1ccc(-c2csc(NC(=O)C3CC(=O)N(c4ccc5c(c4)OCCO5)C3)n2)cc1 (centres undefined)	-28%	+	?	14*	?	?
Cc1cc(NO)nc(-c2ccc(Br)cc2)n1	-27%	109*	-8%	47*	?	-26%
CC(C)(C)C(=O)Cn1c(=O)n(CCCCCC(=O)NCc2ccc3c(c2)OCO3)c(=O)c2sccc21	i	·	13%[46.1 µM]	·	28%[46.1 µM]	-13%
O=C1c2ccccc2C(=O)N1C1C=CC=CC=C1	-1%	·	·	·	·	-4%
O=C(COC(=O)C1CC(=O)N(Cc2ccco2)C1)c1ccc(OC(=O)c2ccco2)cc1 (centres undefined)	-15%	26	?	10*	9%	-7%
Cc1ccc(CSc2ncn(-c3ccccc3)n2)cc1	-12%	86*	-9%	36*	?	-8%
O=C(Nc1nnc(SCc2ccc(F)cc2)s1)C1CC(=O)N(c2ccc3c(c2)OCCO3)C1 (centres undefined)	-9%	1	-8%	15*	3%	-5%
CCOC(=O)c1cnc2cc(C(F)(F)F)ccc2c1N1CCN(c2cccc(Cl)c2)CC1	0%	·	5%[46.1 µM]	·	-25%[46.1 µM]	1%
CC(=O)c1ccc(S(=O)(=O)N2CCN(C(=O)CCC3CCCC3)CC2)cc1	i	·	-20%	·	-18%	-14%
CCc1nc2ccccc2[nH]1	-7%	-5	20%	-2	3%	-4%
NNC(=O)c1ccc(COc2ccc3c(c2)CCC3)o1	-1%	39	?	16	-25%	-4%
COc1ccc(-n2nc(C(=O)NCC(=O)N3CCOCC3)c3ccccc3c2=O)cc1Cl	-18%	-10	26%[46.1 µM]	-2	?	-8%
FC(F)(F)c1ccc2c(c1)ncc1c(-c3ccccc3)nn(-c3ccccc3)c12	-6%	·	?	·	1%[46.1 µM]	-4%
COc1ccccc1NC(=O)CSc1nc2c(oc3ccccc32)c(=O)n1-c1ccc(C)cc1	-14%	·	?	·	·	-2%
CN1CCCN(C(=O)CC2(CC(=O)O)CCCCC2)CC1	i	-6	-1%	0	-28%	6%
Cc1nn(C)c(C)c1CNC(=O)Nc1cccc(Cl)c1C	i	49	-6%	32*	-19%	-6%
Cc1ccc(C(=O)Nc2cccc(C(=O)N3CCOCC3)c2)cc1	·	70	2%	18	-6%	·
O=C(c1cc2cc([N+](=O)[O-])ccc2s1)N1CCOCC1	·	11	·	10	·	·
